Only some compounds are listed: those with a hit (about 1.5% of all), similar ones and a draw of the others.
Neddylation inh – inhibitors of cullin neddylation, primary screen, biochemical, TR-FRET, uHTS, NAE and Ubc12 | NEDD8-conjugating enzyme Ubc12 (Homo sapiens) + NEDD8-activating enzyme E1 regulatory … | 0.58% of 360,000 active | inhibition, % at 25 µM; in the data active = inhibition above about 36%
GC-B act – human GC-B receptor activators, primary screen, HEK293 GC-B cells, cGMP TR-FRET, EC30 CNP | 0.11% of 370,000 active | Atrial natriuretic peptide receptor 2 (Homo sapiens), P20594 | activation, % at 10 µM | 0% at EC30 CNP, 100% saturating CNP;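 active = activation at 10 µM reaching about 35% in either raw or pattern-adjusted values, limit read from the data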
NadD block – inhibitors of S. aureus NadD, primary screen, biochemical, colorimetric, uHTS | inhibition, % at 20 µM | Nicotinate-nucleotide adenylyltransferase NadD (Staphylococcus aureus N315) | 0.78% of 360,000 active | purified NadD enzyme, colorimetric absorbance read-out; in the data active = inhibition above about 26%
NPR1 activator – GC-A stimulated cGMP production enhancers – HEK293 GC-A cells, cGMP TR-FRET, EC30 ANP, primary screen. 0% at EC30 ANP, 100% saturating ANP. 0.14% of 370,000 active. Atrial natriuretic peptide receptor 1 (Homo sapiens), P16066. activation, % at 10 µM; in the data active = activation above about 40%
Target sequence (P16066 whole entry, looked up): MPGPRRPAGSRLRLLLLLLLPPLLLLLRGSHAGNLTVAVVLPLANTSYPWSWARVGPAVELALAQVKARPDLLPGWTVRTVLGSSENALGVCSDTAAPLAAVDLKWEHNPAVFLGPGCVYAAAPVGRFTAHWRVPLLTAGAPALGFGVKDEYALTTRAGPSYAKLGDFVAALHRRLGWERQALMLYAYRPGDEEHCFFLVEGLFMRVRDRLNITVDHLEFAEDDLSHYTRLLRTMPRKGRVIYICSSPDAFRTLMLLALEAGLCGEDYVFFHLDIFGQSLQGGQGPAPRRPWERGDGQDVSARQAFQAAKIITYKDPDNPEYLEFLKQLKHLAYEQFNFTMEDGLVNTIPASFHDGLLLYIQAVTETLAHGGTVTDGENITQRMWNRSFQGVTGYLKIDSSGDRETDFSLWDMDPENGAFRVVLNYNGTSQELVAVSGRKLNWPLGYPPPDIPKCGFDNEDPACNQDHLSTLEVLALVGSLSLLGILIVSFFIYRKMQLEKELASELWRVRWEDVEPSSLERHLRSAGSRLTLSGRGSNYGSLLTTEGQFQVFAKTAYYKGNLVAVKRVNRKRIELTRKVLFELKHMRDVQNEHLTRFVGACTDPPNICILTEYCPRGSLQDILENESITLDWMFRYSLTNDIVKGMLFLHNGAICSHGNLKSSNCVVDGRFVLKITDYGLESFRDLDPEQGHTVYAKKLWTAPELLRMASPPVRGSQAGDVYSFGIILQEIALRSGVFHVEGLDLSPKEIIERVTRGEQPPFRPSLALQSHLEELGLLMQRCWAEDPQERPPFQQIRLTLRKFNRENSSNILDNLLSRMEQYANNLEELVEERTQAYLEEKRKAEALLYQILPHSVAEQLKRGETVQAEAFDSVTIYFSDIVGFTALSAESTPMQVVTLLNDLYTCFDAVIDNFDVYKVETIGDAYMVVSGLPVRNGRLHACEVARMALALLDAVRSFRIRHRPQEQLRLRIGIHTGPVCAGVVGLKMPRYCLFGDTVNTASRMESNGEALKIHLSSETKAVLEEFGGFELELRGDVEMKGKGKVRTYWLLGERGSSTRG
NadD conf – inhibitors of S. aureus NadD, confirmation, biochemical, colorimetric, single concentration; shares compounds with NadD block; purified S. aureus NadD, colorimetric enzyme assay; inhibition, % at 20 µM; 13% of 2,000 active; AID 624309, 2012; in the data active = inhibition mostly above about 42%, no sharp cut-off; inactive = mostly below about 42%
* hit, by the source's call; . = no result shown.

SMILES | Neddylation inh | GC-B act | NadD block | NPR1 activator | NadD conf
Cc1ccc(NCc2nnc(SCC(=O)c3ccccc3)n2Cc2ccco2)c(C)c1 | 2 | -1 | 25* | -15 | 57*
CN(Cc1ccccc1)C(=O)NC1CCCCC1 | 4 | 2 | 1 | -1 | .
C=CCN(CC#Cc1ccccc1)Cc1ccc2c(c1)OCO2 | . | 8 | . | 4 | .
CCOC(=O)N1C(=O)C[C@](Sc2ccc(OC)cc2)(C(=O)N2CCOCC2)[C@H]1c1ccc(OC)cc1 | . | -2 | . | -1 | .
COc1ccccc1NS(=O)(=O)c1cccc(-n2c(O)c(C=Nc3ccccc3C(=O)O)c3ccccc3c2=O)c1 | -23 | 6 | 31* | -18 | 54*
CNc1nc(N)c([N+](=O)[O-])c(Nc2cccc(Br)c2)n1 | . | -2 | . | 4 | .
CNc1ccc(Br)cc(C(=O)/C=C/c2cccc(Cl)c2Cl)c1=O | 6 | 0 | 49* | -9 | 16
COc1ccc(-c2ccc(OC)c([C@H]3[C@H]4C=CC[C@@H](C)[C@@H]4C(=O)N3Cc3ccccc3)c2)cc1C | 0 | -1 | 9 | -2 | .
CCOC(=O)c1sc2nc3c(SCCC#N)cc(C(=O)c4cc(F)ccc4O)cn3c(=O)c2c1C | 16 | 11 | 33* | 1 | -8
Cc1ccc(C(=O)Nc2sc3c(c2C(=O)NCc2ccco2)CCCC3)cc1 | . | -3 | 3 | 4 | .
C=CCN1[C@H](C)COc2cc(N3CCCC3)ccc2S1(=O)=O | . | -3 | . | -3 | .
CC(=O)Nc1nc2ncccn2c1-c1ccc(C)cc1 | . | 1 | . | 0 | .
COc1cccc2cc(/C(C)=N/Nc3nc(-c4cc(C)ccc4C)cs3)c(=O)oc12 | -8 | 4 | 34* | -2 | 20
COc1cc(/C=C/C(=O)c2ccc(NS(=O)(=O)c3ccc(C)cc3)cc2)cc(OC)c1O | 8 | 2 | 32* | 2 | 46
CCc1nnc(NC(=O)CSc2nc(-c3ccccc3)cc(-c3ccc(F)cc3)c2C#N)s1 | -266 | -10 | 44* | -5 | 4
CC1CCCC(C)N1c1nnc(NC(=O)c2cc(-c3ccc(Br)cc3)on2)s1 (configuration not stated) | 0 | -7 | 41* | 3 | 20
C=CC[C@H]1c2ccccc2[C@H]2N3N=Cc4ccccc4[C@H]3[C@H](CCCC)C(=O)N2N1C(=O)c1ccccc1 | . | -20 | . | -22 | .
COC(=O)c1cc2c(c3c4cc(OC)ccc4n(S(=O)(=O)c4ccc(F)cc4)c13)C(=O)N(C)C2 | . | -1 | . | -4 | .
CC(C)(C)OC(=O)NCc1ccc(NC(=O)c2nc[nH]c2C(=O)NCCN(CCNC(=O)c2[nH]cnc2C(=O)Nc2ccc(CNC(=O)OC(C)(C)C)cc2)CCNC(=O)c2[nH]cnc2C(=O)Nc2ccc(CNC(=O)OC(C)(C)C)cc2)cc1 | 28 | 6 | 43* | 1 | 12
Cc1nc2c(c(=O)n1CCC1=CCCCC1)c1nc3ccccc3nc1n2/N=C/c1ccco1 | 21 | -3 | 49* | -4 | 18
Cc1cc(C(=O)O)ccc1-c1ccc(/C=C2\SC(=O)N(CC(=O)Nc3ccc4c(c3)OCO4)C2=O)o1 | 32 | 0 | 48* | -3 | 9
Cc1c[nH]c2cccc(-c3ccc4c(c3)OCO4)c12 | . | -1 | . | -1 | .
O=C(Nc1cccc(S(=O)(=O)NC2=NCCC2)c1)c1cc(-c2ccco2)nc2ccccc12 | 13 | -2 | 68* | -2 | 78*
